Assay results taken from PubChem BioAssay.
Several values for one entry are separate records, joined by “and”; a condition that tells them apart may be missing. Identical values can stand only once.

Experiment: viability loss with induced miR-34 in A549 – imaging, A549 dox-inducible miR-34, nuclei and caspase counts, primary screen (AID 1347080); also: test concentration not given here
Details: A549 miR-34 inducible, Hoechst nuclei count, 48 h; measured here: total cells with miR-34 induction; stronger effect = lower value
For `O=C1CC[C@@]2(O)[C@H]3Cc4ccc(O)c5c4C2(CCN3CC2CC2)[C@H]1O5`, the cell count was 11500. `C=C[C@H]1CN2CC[C@H]1C[C@@H]2[C@@H](OC(=O)OCC)c1ccnc2ccc(OC)cc12` gave a cell count of 11100. With `COc1cccc([C@]2(O)CCCC[C@H]2CN(C)C)c1` the cell count was 11600. For `NC1C[C@H]1c1ccccc1` (stereo partly drawn), the cell count was 11800. For `C[C@@H]1O[C@@H](O[C@H]2C[C@@H](O)[C@]3(CO)C4C(CC[C@]3(O)C2)[C@@]2(O)CC[C@H](C3=CC(=O)OC3)[C@@]2(C)C[C@H]4O)[C@H](O)[C@H](O)[C@H]1O` (stereo partly drawn), the cell count was 195. `CC(C)C[C@@H](CN)CC(=O)O` showed a cell count of 12300. `CC1[C@H](C)OC(=O)CC(O)CC(O)CC(O)CCC(O)C(O)C[C@]2(O)CC(O)C(C(=O)O)C(CC(OC3O[C@H](C)[C@@H](O)[C@H](N)[C@@H]3O)/C=C/C=C/C=C/C=C/CC/C=C/C=C/[C@H](C)[C@H]1O)O2` (stereo partly drawn) gave a cell count of 11200. In the case of `C[N+](C)(C)CC(=O)[O-]`, the cell count is reported as 11400. `C#CC1(O)CCC2C3CCC4=CC(=O)CCC4(C)C3CCC21C` (stereo not drawn) gave a cell count of 10400. `CCC(=O)O[C@H]1CCC2C3CCC4=CC(=O)CC[C@]4(C)C3CC[C@@]21C` (stereo partly drawn) gave a cell count of 10500. `CCN1C[C@@]2(COC)C3[C@@H](OC)[C@H]4[C@@H]1[C@]3(C(OC)C[C@H]2O)C1C[C@@]2(O)[C@H](OC(=O)c3ccccc3)C1[C@]4(OC(C)=O)[C@@H](O)[C@@H]2OC` (stereo partly drawn) showed a cell count of 11000. With `C=CCN1CC[C@]23c4c5ccc(O)c4OC2C(=O)CC[C@@]3(O)[C@H]1C5` (stereo partly drawn) the cell count was 11800. With `C=C1CC2C(CC[C@]3(C)C(=O)CCC23)[C@@]2(C)C=CC(=O)C=C12` (stereo partly drawn) the cell count was 8770 and 9350.
